Our source for the survival values is PubChem BioAssay AID463173 (ICCB-Longwood Screening Facility, Harvard Medical School, 2010).

Molecules are shown by their SMILES. Hit rate of the full screen: of about 52,000 compounds, about 4,300 (8.3%) were called active. The sample holds actives, similar compounds and a random draw of the others, so the mix is not that of the screen. Values without a mark were called inactive. Rule as the data show it: active = survival mostly below about 52% (no sharp cut-off); inactive = mostly above about 56%.

For the assay, the system named is DeltatarO mutant. The assay is described as follows: growth inhibition of S. aureus wild type versus tarO mutant, primary screen, teichoic acid synthesis inhibitors, RN4220, OD600 (AID 463173). The conditions noted are these: OD600, 18 h, hits give low values, screened at 18.75 µg/mL (by protocol).
For `COc1ccc(CC(=O)NCc2ccc3c(c2)CCN3C(=O)c2ccc(C)cc2)cc1OC`, the survival is 99%.

Take `COc1cccc2cc(-c3csc(-c4ccc(Cl)cc4)n3)c(=O)oc12`: the survival is 99%.

Take `Cc1ccc(-c2nc3cc(C(C)C)ccc3o2)cc1NC(=O)c1cc2ccccc2o1`: the survival was 19% (active).

Consider `Cc1c(CNC2CCCCC2)c(C(=O)O)c(C)n1Cc1ccccc1F`, for which the survival was 88%.

In the case of `CCOc1ccc(CNC(=O)c2ccc3c(c2)sc2nc(-c4ccc(OC)cc4)cn23)cc1`, the survival was 84%.

Take `CC(C)(C)Nc1nc(OCC#N)nc(N2CCOCC2)n1`: the survival was 113%.

As for `CCN1CCN(c2c(S(=O)(=O)c3ccc(C)c(C)c3)cnc3cc(OC)c(OC)cc23)CC1`, the survival is 75%.

In the case of `COC(=O)c1sccc1S(=O)(=O)N(CC(=O)Nc1cc(C)cc(C)c1)c1ccc(Cl)cc1`, the survival was 88%.

Turning to `CCCc1cc(N2CCN(c3ccc(OC)cc3)CC2)n2cnnc2n1`, the survival was 71%.

Consider `Cc1ccc(NC(=O)NCCc2c(C)nn(C)c2C)c(Cl)c1`, for which the survival is 72%.

On to `CCN1CCN(c2cc(C)c3cc(NC(=O)/C=C/c4ccc(OCCC(C)C)cc4)ccc3n2)CC1`, for which the survival is 112%.

Turning to `CCc1nn(CC(=O)NCc2ccc(C)cc2)c(=O)c2cc3occc3n12`, the survival was 105%.

Consider `CCc1ccc2[nH]c(=O)c(CN(CCO)C(=S)NCc3ccco3)cc2c1`, for which the survival is 88%.

In the case of `CCOC(=O)CC(=O)CSc1nc2ccccc2c(=O)n1CCc1ccccc1`, the survival is 84%.

`CCOC(=O)CCNC(=O)N1CCN(S(=O)(=O)c2ccc3c(ccn3C)c2)CC1`: the survival was 89%.

Regarding `CCOc1ccc(NS(=O)(=O)c2ccc3[nH]cc(C(=O)N4CCCC4)c(=O)c3c2)cc1`, the survival is 85%.

With `Cc1ccccc1S(=O)(=O)Cc1ccc(C(=O)NCc2ccccc2Cl)o1`, the survival was 56%.

`CCOC(=O)c1ccccc1NC(=O)N1CCC(CN2CCCCC2)CC1`: the survival was 83%.

`COc1ccccc1CNC(=O)C1CCCN(c2nc3ccccc3n3cccc23)C1` (configuration not stated): the survival was 53%.

For the compound `COc1ccc(-c2noc(-c3nnn(-c4cc(C)ccc4C)c3N)n2)cc1`, the survival was 81%.

On to `O=C(CSc1nc2cc(C(=O)NC3CCCC3)ccc2c(=O)n1CC1CCCO1)c1cccc(Cl)c1` (configuration not stated), for which the survival is 20% (active).

Take `Cc1ccc(C)c(Cn2cc(CCC(=O)NC3CCCCC3)c3ccccc32)c1`: the survival was 86%.

For `O=C(Nc1ccccc1Cl)N1CCc2ccccc2C1`, the survival is 91%.

In the case of `O=C(Nc1ccc(Cl)cc1Cl)c1cc(S(=O)(=O)N2CCCCCC2)ccc1F`, the survival was 76%.

`CN1CCC(OC(=O)COc2ccc(F)cc2)CC1`: the survival was 79%.

Take `Cc1ccc(Cl)cc1N1CCN(C(=O)Cn2nc(C)c3sc4ccccc4c3c2=O)CC1`: the survival was 57%.

For `CC(=O)Nc1ccc(Nc2ncnc3c2c(-c2ccccc2)cn3-c2ccc(C)c(Cl)c2)cc1`, the survival is 68%.

As to `COc1ccc(-n2c(=O)c3ccccc3n(Cc3ccccc3Cl)c2=O)cc1`, the survival was 110%.

For the compound `O=C(CSc1cn(CC(=O)N2CCCC2)c2ccccc12)Nc1ccccc1C(F)(F)F`, the survival is 66%.

Turning to `Cc1nc(-c2ccccc2)sc1-c1ccc(SCC(=O)Nc2ccc(F)cc2F)nn1`, the survival is 19% (active).

`Cc1oc2ncn(CC(C)C)c(=O)c2c1C(=O)Nc1cc(F)ccc1F`: the survival is 65%.

For the compound `CCOC(=O)c1c(-c2cccs2)csc1NC(C)=O`, the survival was 69%.

As to `COc1cccc(-c2nc(CS(=O)CC(=O)N3CCN(c4cccc(C(F)(F)F)c4)CC3)c(C)o2)c1` (configuration not stated), the survival was 0% (active).

In the case of `Nc1ccc(CN2C(=O)c3ccccc3C2=O)cc1`, the survival was 91%.

As to `O=C(NC1CCCCC1)c1ccc2c(c1)sc1nc(-c3ccccc3)cn12`, the survival is 69%.

Take `O=C(Nc1ccc(OC(F)(F)F)cc1)c1noc2c1CCCC2`: the survival was 65%.

In the case of `CCOC(=O)c1c(NC(C)=O)sc2c1CCC2`, the survival was 77%.

Take `COC(=O)c1ccc(NC(=O)CCS(=O)(=O)c2ccc(Br)cc2)cc1`: the survival is 77%.

For the compound `CCSc1nnc(C2CCCN(CC(=O)NC3CCCCC3C)C2)n1CC` (configuration not stated), the survival was 74%.

`CCOc1ccc(CNC(=O)C(C)n2ncn3cccc3c2=O)cc1` (configuration not stated): the survival is 69%.

For `COCCCNC(=O)CSc1nc2c(sc3ccccc32)c(=O)n1CCc1ccccc1`, the survival was 72%.

`CC(C)NC(=O)C1CCN(C(=O)NCc2ccccc2)CC1`: the survival was 93%.

With `Cc1cc2c(n1-c1ccc(C(=O)NCc3cccc(Br)c3)cc1)CCC(C)C2` (configuration not stated), the survival was 125%.

`O=C(NCCc1ccc(Cl)cc1)C1COc2ccccc2C1` (configuration not stated): the survival was 69%.

For `Cc1ccc(S(=O)(=O)NCCc2nnc3ccc(SCC(=O)Nc4ccc(F)cc4F)nn23)cc1`, the survival was 88%.

Regarding `CCc1ccccc1NC(=O)c1cc2sc(Cl)cc2n1CC`, the survival was 77%.

Turning to `Cc1ccc(Oc2nc3c(c(=O)n(Cc4ccccc4)c(=O)n3C)n2C)cc1C`, the survival was 44%.

Consider `c1ccc2c(c1)[nH]c1c(N3CCOCC3)ncnc12`, for which the survival was 68%.

Consider `CN1C(=O)c2ccccc2Sc2ccc(NC(=O)NCc3cccc(Cl)c3)cc21`, for which the survival was 78%.

With `CCOC(=O)C1CCCN(C(=O)c2ccc3c(c2)N(Cc2ccccc2)C(=O)c2ccccc2S3=O)C1` (configuration not stated), the survival is 120%.

As for `CC(C)CCn1nnnc1CN1CCN(Cc2ccc3c(c2)OCO3)CC1`, the survival is 69%.

For the compound `Cc1ccccc1Nc1c(-c2cccc(O)c2)nc2ccc(Br)cn12`, the survival was 64%.

With `COc1ccc(-c2nn(-c3ccccc3)cc2C(=O)Nc2ccccc2OC)cc1`, the survival was -2% (active).

As to `CC1=C(C(=O)Nc2ccccc2)C(c2ccc(C(=O)O)cc2)n2nc(SCC(=O)c3ccc(C)cc3)nc2N1` (configuration not stated), the survival is 82%.

Turning to `CCOC(=O)CSc1nc2sc3c(c2c(=O)n1Cc1ccccc1)CC(C)CC3` (configuration not stated), the survival is 64%.

With `COc1cccc(-n2c(SCC(=O)Nc3nnc(C)s3)nc3c([nH]c4ccccc43)c2=O)c1`, the survival is 60%.

As to `O=C(CSc1oc(-c2cccs2)nc1S(=O)(=O)c1ccccc1)Nc1ccc(F)cc1`, the survival is 55%.

In the case of `COc1cc(NC(=O)N2CCSc3ccccc32)cc(OC)c1OC`, the survival is 52% (active).

Regarding `Cc1ccc(NC(=O)Cn2c(CCC(=O)O)ccc2-c2ccc(Cl)cc2)cc1`, the survival was 53%.

For the compound `O=C(CSc1nccn1Cc1ccc(F)cc1)NCc1ccc(F)cc1`, the survival was 71%.

Turning to `Cc1ccc(Nc2c(-c3ccsc3)nc3cccc(C)n23)cc1`, the survival is 25% (active).

For `CC1=C(C(=O)Nc2c(C)cc(C)cc2C)C2(CCN(C(C)C)CC2)OC1=O`, the survival was 112%.

Take `CCOC(=O)c1cc2c(=O)n3ccccc3nc2n(CCCOC)c1=NC(=O)C(C)Oc1ccccc1` (configuration not stated): the survival was 48% (active).

Regarding `COc1ccccc1C(=O)NC(=O)Nc1ccc(-n2nc(C(F)(F)F)cc2C(F)(F)F)cc1`, the survival is 59%.

As to `COCCCNC(=O)c1cc(-c2ccc(OC)cc2)nc2n[nH]c(-c3ccc(Cl)cc3)c12`, the survival was 73%.

`O=C(NCc1ccc(F)cc1)c1ccc(NC(=O)N2CC3CCCN3c3ccccc32)cc1` (configuration not stated): the survival is 113%.

With `CCOC(=O)c1cccc(NC(=O)Cn2nc3c(cc2=O)CCCC3)c1`, the survival was 37% (active).

`COc1cc(OC)c(NC(=O)c2sc3nc4n(c(=O)c3c2C)CCCC4)cc1Cl`: the survival is 64%.

For the compound `N#Cc1c(NC(=O)c2ccccc2)oc(-c2ccccc2)c1-c1ccccc1`, the survival was 56%.

With `Cc1ccc(-n2c(-c3ccc(Br)cc3)nc3c(cnn3-c3ccccc3)c2=O)cc1`, the survival was 39% (active).

Turning to `COC(=O)Cn1c(CN2CCN(c3ccc(OC)cc3)CC2)nc2c1c(=O)[nH]c(=O)n2C`, the survival is 88%.

In the case of `COc1ccc2sc(N(Cc3cccnc3)C(=O)c3ccco3)nc2c1`, the survival is -2% (active).

On to `O=C(NCCC1=CCCCC1)c1ccc2c(c1)ncn2-c1cccc(Cl)c1`, for which the survival is 98%.

Regarding `CN(c1ccccc1)S(=O)(=O)c1nnc(NC(=O)COc2ccccc2)s1`, the survival was 56%.

For `Cc1ccc2oc(-c3cc(NC(=O)CC(C)C)ccc3Cl)nc2c1`, the survival is 87%.

Turning to `CCOc1ccc(C(=O)NCC(c2ccco2)S(=O)(=O)c2ccc(C)cc2)cc1` (configuration not stated), the survival was 88%.

On to `COc1cc(NC(=O)Cn2nc(C(F)(F)F)c3c2CCCC3)c(OC)cc1Cl`, for which the survival was 78%.

On to `O=C(c1cn(CCOc2ccc(Cl)cc2)c2ccccc12)C1CCCCC1`, for which the survival was 14% (active).

Regarding `Cc1ccc(C2c3[nH]c4ccccc4c3CCN2C(=O)CSc2ccccc2)cc1` (configuration not stated), the survival is 69%.

With `CCOC(=O)c1ccccc1NC(=O)COc1ccccc1-c1nnc(-c2ccccc2)o1`, the survival is 49%.

As for `COc1ccc(NC(=O)C2=C(C)Nc3ncnn3C2c2cccn2C)cc1` (configuration not stated), the survival is 89%.

Turning to `COC(=O)COc1ccc2oc(-c3ccc(OC)cc3)cc(=O)c2c1`, the survival was 36% (active).

Regarding `CCn1cc(C(=O)OCC(=O)Nc2ccc(C)c(Cl)c2)c(=O)c2ccc(C)nc21`, the survival is 63% (active).

`COc1cccc(CNc2nc3ccccc3c3nc(-c4cccc(C)c4)nn23)c1`: the survival is 31% (active).

Regarding `Cc1ccc(-c2onc(C)c2C)cc1S(=O)(=O)NC1CCC(C)CC1` (configuration not stated), the survival is 82%.

In the case of `O=C(NCCc1nc2ccccc2n1Cc1ccc(Cl)cc1)c1ccccc1`, the survival was 72%.

In the case of `CCCCSCCCNC(=O)C1CCN(Cc2nc(-c3cccc(Br)c3)oc2C)CC1`, the survival is 68%.

`COc1ccc(C(=O)Nc2ccc3nc4c(c(Nc5ccc(OC)c(OC)c5)c3c2)CCCC4)c(OC)c1`: the survival is 87%.

Take `CC(=O)c1cccc(-n2c(=O)c3c4c(sc3n(CC(=O)Nc3ccccc3F)c2=O)CN(C(C)=O)CC4)c1`: the survival is 123%.

`CCCCn1cc(S(=O)(=O)c2ccc(CC)cc2)c(=O)c2cc(F)c(N3CCCC(C)C3)cc21` (configuration not stated): the survival is 115%.

On to `CNc1ccc(-c2nc(-c3ccccn3)no2)cc1[N+](=O)[O-]`, for which the survival is 52%.

`Cc1c(Cl)cccc1NS(=O)(=O)c1ccc2[nH]cc(C(=O)NC3CCCC3)c(=O)c2c1`: the survival is 7% (active).
